The structures appear in SMILES notation. Among all 220,000 compounds or so, about 910 (0.41%) were called active. Many of the other results were omitted from the sample, so actives are more common in it than they were. Results with a measured potency or affinity are listed apart. A number with no mark means an inactive call.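 How the source made its calls: active means primary inhibition above the hit cutoff, then over 50% inhibition at one or more dose response concentrations (cut at about 23% in these data, passing the limit was not always enough); inconclusive means conflicting primary data, or primary hits not chosen for dose response; inactive means low primary inhibition, or under 50% at every dose.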

The target in the test is Aminopeptidase N (Plasmodium falciparum (isolate 3D7)) (UniProt O96935). As to the kind of experiment: malaria alanyl aminopeptidase activity blockers – biochemical, fluorogenic H-Leu-NHMec substrate, 1536-well (AID 1445).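 Further: plate controls were DMSO full reaction for no effect and no enzyme background for full effect.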 The settings on record: recombinant M1AAP, H-Leu-NHMec fluorogenic kinetic assay; at 30 µM, active compounds read high unless noted.
Aminopeptidase N (Plasmodium falciparum (isolate 3D7)), sequence (O96935 whole entry, looked up): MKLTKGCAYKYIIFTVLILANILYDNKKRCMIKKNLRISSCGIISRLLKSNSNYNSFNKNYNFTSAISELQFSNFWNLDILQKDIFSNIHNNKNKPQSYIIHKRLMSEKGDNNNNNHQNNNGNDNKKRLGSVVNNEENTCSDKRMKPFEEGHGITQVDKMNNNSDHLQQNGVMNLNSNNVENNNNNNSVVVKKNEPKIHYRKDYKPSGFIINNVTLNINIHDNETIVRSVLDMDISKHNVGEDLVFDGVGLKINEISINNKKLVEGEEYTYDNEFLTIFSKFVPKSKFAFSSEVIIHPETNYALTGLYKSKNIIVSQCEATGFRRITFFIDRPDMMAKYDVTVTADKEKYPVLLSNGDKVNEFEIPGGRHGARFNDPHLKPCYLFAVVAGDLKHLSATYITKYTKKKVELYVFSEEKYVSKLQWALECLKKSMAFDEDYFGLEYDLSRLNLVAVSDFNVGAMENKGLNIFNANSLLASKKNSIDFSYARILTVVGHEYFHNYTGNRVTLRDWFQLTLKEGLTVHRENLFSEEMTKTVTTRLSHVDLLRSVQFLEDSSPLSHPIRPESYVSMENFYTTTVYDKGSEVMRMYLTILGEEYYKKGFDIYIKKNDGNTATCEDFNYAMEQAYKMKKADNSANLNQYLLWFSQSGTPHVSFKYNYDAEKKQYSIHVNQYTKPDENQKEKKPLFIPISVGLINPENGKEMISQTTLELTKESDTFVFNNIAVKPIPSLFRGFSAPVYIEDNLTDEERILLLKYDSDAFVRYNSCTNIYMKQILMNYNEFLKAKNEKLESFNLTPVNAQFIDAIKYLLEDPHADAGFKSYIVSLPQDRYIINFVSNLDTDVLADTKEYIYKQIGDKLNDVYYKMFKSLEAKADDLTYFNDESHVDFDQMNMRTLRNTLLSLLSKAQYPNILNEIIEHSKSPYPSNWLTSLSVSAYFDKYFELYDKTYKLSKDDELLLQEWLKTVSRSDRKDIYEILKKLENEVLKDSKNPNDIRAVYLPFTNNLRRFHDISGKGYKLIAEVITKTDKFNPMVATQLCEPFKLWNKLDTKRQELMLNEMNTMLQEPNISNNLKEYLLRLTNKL
The inhibition is the change of the read-out against control, counted positive when it falls. For the compound `O=C(CSc1nc2ccccc2nc1SCC(=O)N1CCCCC1)N1CCCCC1`, the inhibition was 42.7% (active).

With `CC(C)(C)NC(=O)NC(=O)CN1CCN(c2cccc(Cl)c2)CC1`, the inhibition was -0.55%.

With `O=C(NN1C(=O)C2C3C=CC(O3)C2C1=O)c1cccc(O)c1` (stereo not given), the inhibition was 6.69%.

Take `Cc1ccc(-n2c(-c3ccco3)n[nH]c2=S)cc1`: the inhibition was 0.43%.

Take `COc1ccc(-c2[nH]c(-c3ccccc3)nc2SCC(=O)NCc2ccco2)cc1OC`: the inhibition was 4.65%.

Turning to `Cc1ccc(NC(=O)CN(C)CC(=O)Nc2ccccc2Oc2ccccc2)cc1`, the inhibition was -4.16%.

On to `Cc1ccc(S(=O)(=O)Nc2ccccn2)cc1[N+](=O)[O-]`, for which the inhibition was 2.61%.

With `Cc1ccc(S(=O)(=O)N(C)C)cc1NC(=O)Nc1ccccc1`, the inhibition was 3.2%.

Regarding `COc1ccc(/C=C/C(=O)NCCSCc2ccco2)cc1`, the inhibition was 8.04%.

For `CCN(Cc1ccccc1)C(=O)c1cc(COc2c(F)cccc2F)on1`, the inhibition is 5%.

Take `Cc1ccc(S(=O)(=O)C2CS(=O)(=O)CC2O)cc1` (stereo not given): the inhibition is -0.11%.

Turning to `Cc1ccc(C(=O)N/N=C\c2ccc(-c3ccc([N+](=O)[O-])cc3)o2)cn1`, the inhibition was 9.19%.

Take `C=CCn1c(=NC(=O)CC)n(C)c2ccccc21`: the inhibition was 0.56%.

For the compound `O=C(CSc1nc2ccccc2c(=O)n1-c1ccccc1)c1c[nH]c2ccccc12`, the inhibition is 1.41%.

With `COc1ccc(C2NC(=S)NC(C)=C2C(=O)N2CCOCC2)cc1` (stereo not given), the inhibition is 0.92%.

On to `O=C(NN1C(=O)c2ccccc2NC1c1ccoc1)c1ccc([N+](=O)[O-])cc1` (stereo not given), for which the inhibition was 4.32%.

With `CN(C)c1oc(-c2ccccc2)nc1C#N`, the inhibition is 11%.

Take `CC1=CC2=NC(=O)/C(=C/c3coc4ccc(Cl)cc4c3=O)C(=N)N2O1`: the inhibition is 7.94%.

As for `CC(C)OC(=O)CSc1ncnc2c1cnn2Cc1ccccc1`, the inhibition is 0.69%.

Consider `Cc1[nH]n(-c2ccccc2)c(=O)c1N=Nc1ccccc1`, for which the inhibition is 4.86%.

`CC12CC(NC(=O)N1Cc1ccccc1)c1ccccc1O2` (stereo not given): the inhibition was 25.3% (active).

Consider `CCOC(=O)c1ccc(NC(=S)NCCCN2CCOCC2)cc1`, for which the inhibition was -1.32%.

Take `O=C(NC1CCCC1)C(c1ccccc1F)N(C(=O)c1ccco1)C1CCCC1` (stereo not given): the inhibition was 25% (active).

As for `Cc1ccc(S(=O)(=O)Nc2nc(C)c(C(=O)NNS(=O)(=O)c3ccccc3)s2)cc1`, the inhibition is 3.2%.

For the compound `COc1ccc(C2c3[nH]c4ccccc4c3CCN2C(=O)c2ccc(=O)n(C)n2)c(F)c1` (stereo not given), the inhibition was -6.53%.

As for `CC(NC(=O)c1ccccc1Cl)C(=O)O` (stereo not given), the inhibition is -7.3%.

As for `CCCOc1nc2c(c(=O)n(C)c(=O)n2C)n1CCC`, the inhibition is 24.2% (active).

Regarding `Nc1ncc(Br)cc1S(=O)(=O)NCCC(=O)Nc1cccc(Cl)c1`, the inhibition was 0.42%.

Turning to `O=C(NCCc1ccccc1)C1CCCN(C(=O)NC2CCCCC2)C1` (stereo not given), the inhibition was 28.2% (active).

Take `COc1ccc(N2CCN(C(=O)COc3ncnc4ccccc34)CC2)cc1`: the inhibition was 0.28%.

In the case of `CCOC(=O)CCCCC(=O)c1[nH]c(=O)[nH]c1CSc1nc(C)cc(=O)[nH]1`, the inhibition is 7.83%.

As to `O=C(CSc1ccc(-c2ccccn2)nn1)c1ccc(F)cc1`, the inhibition is 1.12%.

On to `COc1ccc(OC)c(S(=O)(=O)N2CCC(C(=O)NCCc3ccccc3)CC2)c1`, for which the inhibition is -0.81%.

Consider `O=C(CCC1CC(=O)Nc2ccccc21)NCc1ccc(F)cc1` (stereo not given), for which the inhibition was 5.98%.

In the case of `Clc1ccc(-c2nn3cnnc3s2)c(Cl)c1`, the inhibition is 0.7%.

With `CNC(=O)c1ccc(-c2ccccc2)s1`, the inhibition is 1.69%.

In the case of `CCOC(=O)COc1ccc(N)cc1CC(NC(C)=O)(C(=O)OCC)C(=O)OCC`, the inhibition is 6.1%.

Regarding `CCOC(=O)C1=C(C)N=c2s/c(=C3\C(=O)Nc4ccccc43)c(=O)n2C1c1ccc2c(c1)OCO2` (stereo not given), the inhibition is 8.57%.

In the case of `CCCCCC(=O)N(O)C1CC(=O)N(c2ccccc2)C1=O` (stereo not given), the inhibition was 11.5%.

Regarding `O=C(COC(=O)Cc1ccc(F)cc1)NCc1ccco1`, the inhibition is 4.03%.

Regarding `Cc1nn(-c2ccccc2)c(Cl)c1/C=C1\C(=O)N(C)C(=S)N1C`, the inhibition was 5.11%.

Turning to `O=C(O)c1cccc2[nH]c(C(F)(F)F)nc12`, the inhibition was 9.3%.

With `Cc1ccc(N(Cc2ccccc2F)S(C)(=O)=O)cc1C`, the inhibition is -9.52%.

As for `S=c1nc(-c2csc3c2CCCC3)[nH][nH]1`, the inhibition is -7.04%.

Turning to `Cc1nc2c(c(=O)c3ccccc3n2C)c(=O)n1C1CCCCCC1`, the inhibition is -1.82%.

Take `CCn1c(SCC(=O)NCCc2ccccc2)nnc1-c1cccs1`: the inhibition is 8.15%.

On to `COc1ccc(C2CC(c3ccccc3)=NN2c2ccc(S(N)(=O)=O)cc2)cc1` (stereo not given), for which the inhibition is 22.3%.

Regarding `CN(CCNC(=O)CCCOc1cc(=O)n(C)c2ccccc12)Cc1ccccc1`, the inhibition was 2.96%.

As to `Cc1ccsc1C1NC(=O)c2c(sc3c2CCN(C)C3)N1` (stereo not given), the inhibition was 25.9% (active).

`COc1ccccc1N1CCN(S(=O)(=O)CC23CCC(CC2=O)C3(C)C)CC1` (stereo not given): the inhibition was -1.74%.

As for `Cc1ccc(CSC2=Nc3ccccc3C3=NC(CC(=O)NCc4ccco4)C(=O)N23)cc1` (stereo not given), the inhibition is 25.5% (active).

With `O=C(O)c1ccccc1C(=O)c1ccc(Sc2ccc(Cl)cc2)c([N+](=O)[O-])c1`, the inhibition was 17.6%.

For `Cc1ccc(CN2CCN(C(=O)C3CCCO3)CC2)cc1` (stereo not given), the inhibition is -1.62%.

Take `CCCCC(CC)CNC(=O)C1CCCN(S(=O)(=O)c2cnc[nH]2)C1` (stereo not given): the inhibition was 24.2% (active).

For `CN(C)CCNc1oc(/C=C/c2ccccc2)nc1C#N`, the inhibition is 20.7%.

Take `CCOc1ccc(NC(=O)C/C(N)=N/O)cc1`: the inhibition was -8.44%.

With `COc1cccc(OC)c1NC(=O)CN1CCC(NC(=O)c2cccc(F)c2)CC1`, the inhibition was 20.7%.

`CCOc1ccc(/C=C2\SC(=S)N(Nc3ccccc3)C2=O)cc1OC`: the inhibition is 1.22%.

Regarding `Cc1ccc(N2CCN(C(=O)c3ccccc3NC(=O)c3ccccc3C(=O)O)CC2)cc1`, the inhibition was 6.79%.

Turning to `CCCC1=[N+](CC)CCn2c(C)ccc21`, the inhibition is 47.2% (active).

As for `O=C(Nc1cnc2sc3c(n2c1=O)CCCC3)c1ccc(F)cc1`, the inhibition was 23.9% (active).

For the compound `O=C1N/C(=N/O)S/C1=C/c1cccc([N+](=O)[O-])c1`, the inhibition is 13.8%.

In the case of `CCOc1cc(C(N)=O)cc(Br)c1OC`, the inhibition is -3.95%.

`O=C(C(=O)N1CCN(c2cccc(Cl)c2)CC1)c1c[nH]c2ccccc12`: the inhibition was 2.96%.

Consider `O=C(COc1cccc2cccnc12)Nc1ccccc1`, for which the inhibition is -0.06%.

In the case of `C=CCOC(=O)C(=O)/C=C/c1csc2ccccc12`, the inhibition was 1.93%.

Consider `O=c1cc(/N=C/c2coc3cc(Br)ccc3c2=O)[nH]c(=S)[nH]1`, for which the inhibition is 18.8%.

As for `CCNc1c([N+](=O)[O-])c(=O)oc2ccccc12`, the inhibition is 7.91%.

For the compound `Cc1oc2c(C)c3oc(=O)c4c(c3cc2c1C)CCC4`, the inhibition is 9.19%.

Consider `COc1ccc(NC(=S)NNc2ccc([N+](=O)[O-])cc2S(=O)(=O)Nc2ccc(C)cc2C)cc1`, for which the inhibition was 5.53%.

As for `Cc1cccc(OCC(=O)NCC(=O)N/N=C/c2cccnc2)c1`, the inhibition is 8.13%.

As for `Cc1c(Cc2ccccc2)c(=O)oc2cc(O)ccc12`, the inhibition was 22.2%.

Turning to `CS(=O)(=O)N1CCCC(C(=O)c2cccc(Cl)c2)C1` (stereo not given), the inhibition is -1.4%.

For the compound `CC(=O)Nc1nc(C(=O)O)cs1`, the inhibition was -0.08%.

As to `Oc1ccc(N=Nc2n[nH]c(-c3ccc(Cl)cc3)n2)cc1`, the inhibition is 26.6% (active).

Consider `CCN(CC)c1nc2ccccc2nc1-n1nc(C)cc1C`, for which the inhibition was 25.1% (active).

For the compound `O=C(Nc1ccccn1)c1cccs1`, the inhibition is 3.97%.

Consider `CCOc1cc(/C=C2\SC(=Nc3ccc(F)cc3)N(c3ccc(F)cc3)C2=O)ccc1OCC(=O)O`, for which the inhibition is 16.8%.

Turning to `C=CCn1c(SCC(=O)C23CC4CC(CC(C4)C2)C3)nc(O)cc1=O`, the inhibition was 5.12%.

As to `Nc1ccnn1Cc1ccc(Br)s1`, the inhibition is 14.7%.

For the compound `CCc1nc(NCCN)c(C#N)c2c1CSC(C)(C)C2`, the inhibition was -0.7%.

Take `COc1ccc(C2c3c(-c4ccccc4)n[nH]c3C(=O)N2c2ccc(C(=O)O)cc2)cc1` (stereo not given): the inhibition was 5.67%.

For the compound `CCOC(=O)COc1ccc(Br)cc1C1NC(=O)NC(C)=C1C(=O)NCc1ccccc1` (stereo not given), the inhibition was -5.37%.

On to `Oc1c(Cl)cc(Cl)cc1C=Nc1ccc(Br)cc1`, for which the inhibition is 12.1%.

On to `COC(=O)N/N=C/c1cc(OC)c(O)c([N+](=O)[O-])c1`, for which the inhibition is 14.3%.

As for `CN(C)c1ccc(NC(=O)c2sc(SCC(=O)Nc3nccs3)nc2N)cc1`, the inhibition was 25.2% (active).

With `CC1CC(NC(=O)C2(C)CC2(Cl)Cl)CC(C)(C)C1` (stereo not given), the inhibition is 1.77%.

As for `O=C(Cc1c(C(=O)O)[nH]c2ccc(Cl)cc12)Nc1ccc2c(c1)OCCO2`, the inhibition is 4.87%.

Turning to `O=C1c2ccccc2C(=O)N1Cc1ccco1`, the inhibition is 3.2%.

With `O=C(Nc1ccc(-n2nncc2-c2ccco2)cc1)c1cccc(F)c1`, the inhibition is 1.93%.

With `Cn1nnnc1SCC(=O)Nc1c(Cl)cccc1Cl`, the inhibition is -11.1%.

As to `COC(=O)c1ccccc1NC(=O)Cn1c(-c2nonc2N)nc2ccccc21`, the inhibition was 0.73%.

For the compound `CCN1CC(CN(C)Cc2cn(-c3cccc(C)c3)nc2-c2cccc(F)c2)CC1=O` (stereo not given), the inhibition was 0.42%.

Regarding `O=C(CSc1nnc(SCc2ccc(Cl)cc2)s1)N/N=C/c1ccccc1C(=O)O`, the inhibition is 2.73%.

Turning to `O=C(NNC(=O)c1ccccc1Br)c1ccc(Cl)cc1`, the inhibition is -5.75%.

The record behind these values is PubChem BioAssay AID1445 (SRMLSC, 2008).
